Source: PubChem BioAssay

Key:
[1] = system: Human papillomavirus type 1a protein E7 (residues 44-93); experiment: small molecules binding HPV E7 44-93 – biochemical, small-molecule microarray, residues 44-93, 635 nm fluorescence, primary screen (AID 1108); details: fluorescence 635 nm, higher = more signal;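 note: E7 fragment applied at 1 µg/mL in TBST for 1 h at 4 C; score combines spot fluorescence with its signal to noise ratio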
[2] = hepatitis C replication reporter changes, two-sided – Huh7 cells, luciferase reporter, HCV replication inhibitor project, primary screen (AID 1109); details: Huh7 HCV replicon luciferase reporter, 48 h; higher = more signal;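 note: huh7 hepatoma cells harbouring a luciferase neomycin HCV replicon reporter; luciferase luminescence as measure of HCV replicon replication; test concentration not given here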
[3] = molecular target: Left-right determination factor 2 (Homo sapiens) (UniProt O00292); experiment: small molecules binding LEFTY2 protein – biochemical, small-molecule microarray, 635 nm fluorescence scan, primary screen (AID 1110); details: higher = more signal
Sequence of Left-right determination factor 2 (Homo sapiens) (O00292 whole entry, looked up): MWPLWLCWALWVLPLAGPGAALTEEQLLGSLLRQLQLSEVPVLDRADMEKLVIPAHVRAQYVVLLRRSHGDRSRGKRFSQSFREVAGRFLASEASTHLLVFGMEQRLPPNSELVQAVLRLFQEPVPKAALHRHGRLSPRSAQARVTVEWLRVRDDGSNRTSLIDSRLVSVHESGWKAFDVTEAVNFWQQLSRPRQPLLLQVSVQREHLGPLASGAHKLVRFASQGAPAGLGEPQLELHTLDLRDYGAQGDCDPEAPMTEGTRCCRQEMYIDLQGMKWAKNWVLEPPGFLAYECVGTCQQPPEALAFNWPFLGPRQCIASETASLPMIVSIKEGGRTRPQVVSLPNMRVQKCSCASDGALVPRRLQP

[4] = molecular target: Calmodulin-1 (Homo sapiens) (UniProt P0DP23); experiment: small molecules binding calmodulin-1 with EGTA – biochemical, small-molecule microarray, Cy5-labelled CALM1, profiling panel (AID 1111); details: Cy5-CALM1 binding fluorescence, higher = more signal;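 note: labelled calmodulin applied in Tris saline Tween buffer holding calcium plus EGTA and DTT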
[5] = molecular target: Calmodulin-1 (Homo sapiens) (UniProt P0DP23); experiment: small molecules binding Ca-loaded calmodulin-1 – biochemical, small-molecule microarray, Cy5-labelled CALM1, plus calcium, artefact control for SMM control-protein annotation, profiling panel (AID 1112); details: Cy5-CALM1 binding fluorescence, higher = more signal;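 note: score merges spot fluorescence with signal to noise from triplicate slides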
[6] = probe aWnt5a binding to arrayed compounds – biochemical, biotinylated probe, 635/667 nm fluorescence, primary screen (AID 1113); details: small-molecule microarray, higher = more signal;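 note: score merges 667 nm fluorescence intensity with signal-to-noise per printed feature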
[7] = probe aShh binding to arrayed compounds – biochemical, biotinylated probe, 635/667 nm fluorescence, primary screen (AID 1114); details: small-molecule microarray, higher = more signal;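 note: probe is biotin-labelled aShh protein from a stem cell growth factor screen; measures binding of labelled protein to compounds printed on the slide; score merges feature fluorescence at 667 nm with signal-to-noise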
[8] = probe aNog binding to arrayed compounds – biochemical, biotinylated probe, 635/667 nm fluorescence, primary screen (AID 1115); details: small-molecule microarray, higher = more signal;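 note: probe is biotinylated aNog protein used at 0.15 µg/mL for 1 h at 4 C; z-score combines 667 nm fluorescence of each spot with its signal to noise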
[9] = molecular target: Torsin-1A-interacting protein 1 (Homo sapiens) (UniProt Q5JTV8); experiment: compound microarray binding of lysate hLAP1 – cell lysate, small-molecule microarray, COS7 lysate, 635/667 nm fluorescence, primary screen (AID 1116); details: 635 nm fluorescence, higher = more signal
Sequence of Torsin-1A-interacting protein 1 (Homo sapiens) (Q5JTV8 whole entry, looked up): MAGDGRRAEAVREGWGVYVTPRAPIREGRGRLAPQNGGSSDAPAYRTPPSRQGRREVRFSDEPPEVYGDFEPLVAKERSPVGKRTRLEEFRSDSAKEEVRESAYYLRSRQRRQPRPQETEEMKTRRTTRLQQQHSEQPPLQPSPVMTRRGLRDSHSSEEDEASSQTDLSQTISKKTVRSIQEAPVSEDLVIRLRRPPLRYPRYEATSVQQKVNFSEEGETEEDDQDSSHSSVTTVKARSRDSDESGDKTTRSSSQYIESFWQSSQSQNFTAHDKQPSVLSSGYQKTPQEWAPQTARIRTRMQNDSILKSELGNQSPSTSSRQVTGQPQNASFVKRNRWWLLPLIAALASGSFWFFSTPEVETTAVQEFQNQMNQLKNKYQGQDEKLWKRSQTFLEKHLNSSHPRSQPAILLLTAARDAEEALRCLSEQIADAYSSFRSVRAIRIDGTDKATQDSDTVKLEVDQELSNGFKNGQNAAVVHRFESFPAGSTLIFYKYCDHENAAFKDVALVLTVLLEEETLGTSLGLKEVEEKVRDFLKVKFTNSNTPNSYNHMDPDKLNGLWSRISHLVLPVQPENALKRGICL

[10] = molecular target: Alpha-bungarotoxin (Bungarus multicinctus) (UniProt P60615); experiment: compounds binding labelled alpha-BTX control protein – biochemical, small-molecule microarray, Alexa647 label, 635/667 nm fluorescence, artefact control for SMM control protein annotation, profiling panel (AID 1117); details: alpha-BTX-A647 binding fluorescence, higher = more signal
Sequence of Alpha-bungarotoxin (Bungarus multicinctus) (P60615 whole entry, looked up): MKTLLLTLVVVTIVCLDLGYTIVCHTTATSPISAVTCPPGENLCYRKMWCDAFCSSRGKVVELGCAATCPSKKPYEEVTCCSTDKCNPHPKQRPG

Work on `CCCCCN1CC=CC23O[C@@H]4/C=C\CCCOC(=O)C4[C@H]2C(=O)N(CCCCCCO)[C@@H]3C1=O` (stereo not given in full) yielded a composite z-score [1] of -0.0348, a z-score [2] of -0.857 and a composite z-score [3] of -0.545. It also gave a composite z-score [4] of -0.758, a composite z-score [5] of -0.0227 and a composite z-score [6] of -0.154. For the same compound, the composite z-score [7] was -0.0035, the composite z-score [8] was -0.237 and the composite z-score [9] was 1.09. For the same compound, the composite z-score [10] was -0.752.

For `COc1ccc([Si](C)(C)[C@H]2[C@H](CC(=O)N(CCO)Cc3ccccc3)O[C@@]3(C(=O)N(Cc4cccc(N5CCC5=O)c4)c4ccccc43)[C@@H]2C)cc1`, the composite z-score [1] was 0.784, the z-score [2] was -3.85 and the composite z-score [3] was 0.829. For the same compound, the composite z-score [4] was 0.64, the composite z-score [5] was -0.173 and the composite z-score [6] was -0.1. It also gave a composite z-score [7] of -0.0793, a composite z-score [8] of -0.0311 and a composite z-score [9] of 0.059. For the same compound, the composite z-score [10] was 1.03.

In the case of `CCCCC=C[C@@H](NC(=O)c1cccs1)c1ccccc1`, the composite z-score [1] was 0.861, the z-score [2] was -2.74 and the composite z-score [3] was -0.286. For the same compound, the composite z-score [4] was 0.524, the composite z-score [5] was 0.906 and the composite z-score [6] was -0.124. It also gave a composite z-score [7] of 0.166, a composite z-score [8] of -0.269 and a composite z-score [9] of 0.159. It also gave a composite z-score [10] of 0.748.

For `CC(C)(C)N1CC=CC23O[C@@H]4/C=C\CCCOC(=O)C4[C@H]2C(=O)N(CCO)[C@@H]3C1=O` (stereo not given in full), the composite z-score [1] was -0.365, the z-score [2] was -0.95 and the composite z-score [3] was -0.679. The composite z-score [4] was -0.0083, the composite z-score [5] was 0.443 and the composite z-score [6] was -0.18. For the same compound, the composite z-score [7] was 0.0121, the composite z-score [8] was -0.261 and the composite z-score [9] was -0.231. It also gave a composite z-score [10] of -0.709.

For `CCCN1C(=O)[C@]2(COC(c3ccc(OCCCO)cc3)=N2)Cc2ccccc21`, the composite z-score [1] was 0.147, the z-score [2] was 0.0172 and the composite z-score [3] was -0.196. For the same compound, the composite z-score [4] was 1.11, the composite z-score [5] was 0.599 and the composite z-score [6] was -0.0462. The composite z-score [7] was 0.118, the composite z-score [8] was 0.705 and the composite z-score [9] was 0.39. The composite z-score [10] was 1.03.

`COC(=O)c1ccc(C23CC2(C(NP(=O)(c2ccccc2)c2ccccc2)c2ccccc2)C3)cc1` (stereo not given) gave a composite z-score [1] of 1.31, a z-score [2] of -1.17 and a composite z-score [3] of -0.0656. The composite z-score [4] was 2.35, the composite z-score [5] was 0.696 and the composite z-score [6] was 0.195. For the same compound, the composite z-score [7] was 0.484, the composite z-score [8] was -0.708 and the composite z-score [9] was 2.58. The composite z-score [10] was 1.38.

With `COCCOC(=O)N1C(=O)[C@@]2(c3cc(C#CC4=CCCCC4)ccc31)[C@H](C(=O)N1CCc3cc(OC)c(OC)cc3C1)[C@H]1C(=O)O[C@H](c3ccccc3)[C@H](c3ccccc3)N1[C@@H]2c1ccccc1OCCO` the composite z-score [1] was 0.899, the z-score [2] was -1.35 and the composite z-score [3] was 0.546. The composite z-score [4] was 0.805, the composite z-score [5] was 0.512 and the composite z-score [6] was -0.107. The composite z-score [7] was -0.153, the composite z-score [8] was 0.365 and the composite z-score [9] was 0.261. It also gave a composite z-score [10] of 0.917.

Work on `COc1ccc([Si](C)(C)[C@@H]2[C@@H](CCn3cc([C@H](O)c4ccccc4)nn3)O[C@]3(C(=O)N(Cc4cccc(N5CCOC5=O)c4)c4ccccc43)[C@H]2C)cc1` yielded a composite z-score [1] of -0.362, a z-score [2] of -2.64 and a composite z-score [3] of -1.47. The composite z-score [4] was -0.13, the composite z-score [5] was 0.78 and the composite z-score [6] was -0.202. For the same compound, the composite z-score [7] was -0.117, the composite z-score [8] was -0.256 and the composite z-score [9] was -0.0689. It also gave a composite z-score [10] of -0.85.

`CCOC(=O)C1=CCC(C(C)(C)C)N(S(=O)(=O)c2ccc(C)cc2)C1` (stereo not given) gave a composite z-score [1] of 1.46, a z-score [2] of -2.59 and a composite z-score [3] of 1.37. For the same compound, the composite z-score [4] was 0.898, the composite z-score [5] was 0.197 and the composite z-score [6] was 0.0561. For the same compound, the composite z-score [7] was -0.532, the composite z-score [8] was 0.562 and the composite z-score [9] was 0.944. It also gave a composite z-score [10] of 1.5.

For `Cc1ccc(F)cc1S(=O)(=O)N[C@@H]1CCN(Cc2ccc(-c3ccccc3)cc2)C1`, the composite z-score [1] was 0.504, the z-score [2] was -4.36 and the composite z-score [3] was 0.473. For the same compound, the composite z-score [4] was -0.452, the composite z-score [5] was -0.578 and the composite z-score [6] was -0.129. It also gave a composite z-score [7] of -0.0011, a composite z-score [8] of -0.316 and a composite z-score [9] of 0.668. It also gave a composite z-score [10] of 0.116.

Compound `C=CCC(OC(C)=O)[C@@H]1[C@@H](N(Cc2ccc(-c3ccccc3)cc2)C(=O)Cc2ccc(OC)cc2)c2cc(OCCCO)ccc2N1C(=O)c1ccc2ccccc2n1` (stereo not given in full) has a composite z-score [1] of -0.844, a z-score [2] of -0.36 and a composite z-score [3] of -0.259. It also gave a composite z-score [4] of 0.143, a composite z-score [5] of 1.01 and a composite z-score [6] of 0.0259. For the same compound, the composite z-score [7] was -0.0553, the composite z-score [8] was -0.0544 and the composite z-score [9] was 0.589. The composite z-score [10] was 0.819.

Compound `CCCNC(=O)[C@@]1(c2ccc([N+](=O)[O-])cc2)CC(=O)N(CC23CC4CC(CC(C4)C2)C3)[C@@H]1c1ccc(CO)cc1` has a composite z-score [1] of 0.914, a z-score [2] of -2.86 and a composite z-score [3] of 0.421. The composite z-score [4] was -0.865, the composite z-score [5] was -0.827 and the composite z-score [6] was 0.0004. The composite z-score [7] was -0.569, the composite z-score [8] was 0.0278 and the composite z-score [9] was -0.303. For the same compound, the composite z-score [10] was 1.01.

In the case of `CCN(CC)c1ccc(N2CC=CC34O[C@@H]5/C=C\CCCOC(=O)C5[C@H]3C(=O)N(C(CO)C(C)C)[C@@H]4C2=O)cc1` (stereo not given in full), the composite z-score [1] was -0.22, the z-score [2] was -0.132 and the composite z-score [3] was -0.393. The composite z-score [4] was -0.956, the composite z-score [5] was -1.15 and the composite z-score [6] was -0.0758. The composite z-score [7] was -0.221, the composite z-score [8] was -0.164 and the composite z-score [9] was -0.0861. For the same compound, the composite z-score [10] was -0.692.

`COc1ccc([Si](C)(C)[C@@H]2[C@@H](CC(=O)N3CCC[C@H]3CO)O[C@]3(C(=O)N(C)c4c(Br)cc(C)cc43)[C@H]2C)cc1` gave a composite z-score [1] of 1.28, a z-score [2] of -2.05 and a composite z-score [3] of 0.396. It also gave a composite z-score [4] of 0.207, a composite z-score [5] of 0.0431 and a composite z-score [6] of 0.0219. For the same compound, the composite z-score [7] was -0.0035, the composite z-score [8] was -0.229 and the composite z-score [9] was 0.948. The composite z-score [10] was 0.338.

In the case of `Cc1c(NC(=O)CC#N)c(=O)n(-c2ccccc2)n1C`, the composite z-score [1] was 0.371, the z-score [2] was -0.27 and the composite z-score [3] was 0.364. For the same compound, the composite z-score [4] was 0.121, the composite z-score [5] was -0.235 and the composite z-score [6] was -0.0944. The composite z-score [7] was 0.253, the composite z-score [8] was -0.434 and the composite z-score [9] was 0.292. For the same compound, the composite z-score [10] was 1.08.

With `O=C1O[C@H](c2ccccc2)[C@H](c2ccccc2)N2[C@H]1[C@@H](C(=O)O)[C@]1(C(=O)Nc3ccc(C#CC4(O)CCCCCC4)cc31)[C@H]2c1ccc(OCCO)cc1` the composite z-score [1] was 1.5, the z-score [2] was -1.77 and the composite z-score [3] was -0.418. The composite z-score [4] was 1.89, the composite z-score [5] was 0.475 and the composite z-score [6] was 0.0692. For the same compound, the composite z-score [7] was 0.0048, the composite z-score [8] was 0.0028 and the composite z-score [9] was 0.535. It also gave a composite z-score [10] of 2.21.

`Cc1ccc(S[C@]2(C(=O)NCCN3CCOCC3)CC(=O)N(Cc3cc(C(F)(F)F)cc(C(F)(F)F)c3)[C@@H]2c2ccc(CO)cc2I)cc1` showed a composite z-score [1] of 0.105, a z-score [2] of -1.59 and a composite z-score [3] of -1.45. It also gave a composite z-score [4] of -0.452, a composite z-score [5] of 0.492 and a composite z-score [6] of -0.176. For the same compound, the composite z-score [7] was -0.331, the composite z-score [8] was -0.389 and the composite z-score [9] was -0.604. For the same compound, the composite z-score [10] was -0.306.

Work on `CC(C)Cc1ccc(CN2CC[C@@H](NS(=O)(=O)c3ccccc3)C2)cc1` yielded a composite z-score [1] of 0.429, a z-score [2] of -4.17 and a composite z-score [3] of 0.0423. It also gave a composite z-score [4] of -0.856, a composite z-score [5] of -0.859 and a composite z-score [6] of -0.176. It also gave a composite z-score [7] of -0.455, a composite z-score [8] of -0.438 and a composite z-score [9] of -0.633. It also gave a composite z-score [10] of -0.577.
